About 1,200 (55%) of roughly 2,200 compounds were called active. The limit is not given here; nearly all actives have IC50 up to about 92 µM. So high a share suggests a set chosen from earlier hits. The list shows a part of the results.
Test: counter assay for TAg ATPase ADP read-out – biochemical, ADP-Hunter, fluorescence, counter-screen (AID 2501);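 also: purified T antigen ATPase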
Details: series mostly up to 100 µM

**Q.** For `COc1c(O)ccc2c1CN1CCc3cc4c(cc3C1C2)OCO4` (stereo not given), which IC50 is on record?
**A.** inactive

**Q.** Which IC50 does the source give for `Oc1cc(O)cc(/C=C/c2ccc(O)c(O)c2)c1` here?
**A.** inactive

**Q.** For `COc1ccc(Cc2nc3ccccc3n2CC(=O)N/N=C/c2ccc(O)cc2)cc1OC`, which IC50 is on record?
**A.** 4.33 µM (active)

**Q.** For `Cc1cc(C)nc(Nc2ccc(O)cc2)n1`, which IC50 is on record?
**A.** 3.35 µM (active)

**Q.** With `CN1CN(C)c2cccc3cccc1c23` as the molecule, how does the IC50 read?
**A.** 13.5 µM (active)

**Q.** Which IC50 does the source give for `O=C(O)c1ccc(NS(=O)(=O)c2ccc3c(c2)C2C=CCC2C(c2ccccc2F)N3)cc1` (stereo not given) here?
**A.** inactive

**Q.** Which IC50 does the source give for `O=C(O)c1ccccc1NS(=O)(=O)c1ccc(NNC(=S)Nc2ccc(OC(F)F)cc2)c([N+](=O)[O-])c1` here?
**A.** 23 µM (active)

**Q.** With `O=C(c1ccc([N+](=O)[O-])cc1)N1CCN(c2cccc3[nH]ccc23)CC1` as the molecule, how does the IC50 read?
**A.** 8.91 µM (active)

**Q.** With `COc1ccc(N2CSC3=C(C#N)C(c4cccs4)CC(=O)N3C2)cc1` (stereo not given) as the molecule, how does the IC50 read?
**A.** 7.88 µM (active)

**Q.** For `c1cncc(CNc2ccc3c(c2)OCO3)c1`, which IC50 is on record?
**A.** 7.3 µM (active)

**Q.** With `O=C(O)/C=C/c1ccc(O)c(O)c1` as the molecule, how does the IC50 read?
**A.** 6.76 µM (active)

**Q.** With `CN(C)c1ccc(NC(=O)CN2CCC(C(=O)c3ccc(F)cc3)CC2)cc1` as the molecule, how does the IC50 read?
**A.** 3.05 µM (active)

**Q.** Which IC50 does the source give for `C/C=C/C=C/C(=O)Nc1cccc(C2=NOC3(C2)C[C@H](C(N)=O)N(C(=O)CC(c2ccccc2)c2ccccc2)C3)c1` (stereo not given in full) here?
**A.** inactive

**Q.** For `Cc1cc(O)ccc1N/C=C1\CCCC1=O`, which IC50 is on record?
**A.** 10.2 µM (active)

**Q.** With `CC(C)(C)c1ccc(C(=O)n2cnc3ccccc32)cc1` as the molecule, how does the IC50 read?
**A.** inactive

**Q.** Which IC50 does the source give for `O=C1CCCC2=C1Sc1ccccc1N2` here?
**A.** 7.55 µM (active)

**Q.** For `Cc1ccc(S(=O)(=O)Nc2cc(NC(=O)CN3CCOCC3)ccc2Cl)cc1`, which IC50 is on record?
**A.** inactive

**Q.** Which IC50 does the source give for `COc1cc(C=C2C(=O)c3ccccc3C2=O)ccc1O` here?
**A.** 4.42 µM (active)

**Q.** For `Cc1ccc(S(=O)(=O)n2nc(OC(=O)c3ccccc3C)cc2N)cc1`, which IC50 is on record?
**A.** inactive

**Q.** With `Cc1nnc(Nc2ccc(O)cc2)[nH]c1=O` as the molecule, how does the IC50 read?
**A.** 3.89 µM (active)

**Q.** Which IC50 does the source give for `Oc1ccc(/C=N/Nc2nccnc2Cl)cc1` here?
**A.** 3.29 µM (active)

**Q.** For `CC(C)CC(NC(=O)C1CCC(=O)N1C(=O)OCc1ccccc1)C(=O)NC(Cc1ccccc1)C(N)=O` (stereo not given), which IC50 is on record?
**A.** inactive

**Q.** With `CCN(CC)P(=O)(C(NC(=O)OC)C(F)(F)C(F)(F)C(F)(F)C(F)F)N(CC)CC` (stereo not given) as the molecule, how does the IC50 read?
**A.** inactive

**Q.** For `CN=c1scc(-c2ccco2)n1/N=C/c1ccc(O)c(O)c1`, which IC50 is on record?
**A.** 8.2 µM (active)

**Q.** For `CCC[C@@H]1CCCO[C@@](C(=O)NCc2ccc(S(C)(=O)=O)cc2)(C(F)(F)F)C1`, which IC50 is on record?
**A.** inactive

**Q.** With `CN(C)S(=O)(=O)c1cccc(-n2sc3ccccc3c2=O)c1` as the molecule, how does the IC50 read?
**A.** 8.98 µM (active)

**Q.** With `Oc1ccc(/C=N/NC(=S)NCCN2CCOCC2)c(O)c1` as the molecule, how does the IC50 read?
**A.** 4.25 µM (active)

**Q.** With `O=C(O)C1Nc2ccc(OC(F)(F)F)cc2C2C=CCC12` (stereo not given) as the molecule, how does the IC50 read?
**A.** inactive

**Q.** Which IC50 does the source give for `O=c1nc2s/c(=C\c3ccco3)c(=O)n2nc1Cc1ccccc1` here?
**A.** inactive

**Q.** For `O=C(/C=C/c1ccc(O)c(O)c1)c1ccccc1O`, which IC50 is on record?
**A.** 6.57 µM (active)

**Q.** For `COc1cc(N2C(=O)C=CC2=O)c(OC)cc1Cl`, which IC50 is on record?
**A.** inactive

**Q.** With `CCOc1cc(/C=N/Nc2nc(-c3cccs3)c(NC(C)=O)s2)ccc1O` as the molecule, how does the IC50 read?
**A.** 9.71 µM (active)

**Q.** Which IC50 does the source give for `Nc1ccc2nc(-c3cccs3)[nH]c2c1` here?
**A.** 3.65 µM (active)

**Q.** For `COc1ccc2[nH]c(=O)c(CNc3ccccc3OC)cc2c1`, which IC50 is on record?
**A.** inactive

**Q.** With `Cc1ccc(NC(=O)NCCN2CCCCC2)cc1Cl` as the molecule, how does the IC50 read?
**A.** inactive

**Q.** With `COCCn1nnnc1C(c1cc2cc(OC)c(OC)cc2[nH]c1=O)N1CCN(c2ccc(O)cc2)CC1` (stereo not given) as the molecule, how does the IC50 read?
**A.** 8.81 µM (active)

**Q.** Which IC50 does the source give for `O=C(CCN1CCN(c2ccccc2)CC1)N/N=C/c1ccc(O)c(O)c1O` here?
**A.** inactive

**Q.** With `Cn1sc(=O)c2cc(S(=O)(=O)NC3CC3)ccc21` as the molecule, how does the IC50 read?
**A.** inactive

**Q.** Which IC50 does the source give for `COc1cc(O)ccc1C(=O)CCc1ccc(O)cc1` here?
**A.** 6.75 µM (active)

**Q.** For `CCN(CC)c1ccc(/C=N/O)cc1`, which IC50 is on record?
**A.** 4.69 µM (active)

**Q.** With `O=C(OCn1nnc2ccccc2c1=O)c1ccc(O)cc1` as the molecule, how does the IC50 read?
**A.** inactive

**Q.** Which IC50 does the source give for `CN1CCC/C1=C/C=C1\SC(=S)NC1=O` here?
**A.** 7.5 µM (active)

**Q.** Which IC50 does the source give for `CN1CCN(CC(=O)Nc2c(C#N)cnn2-c2ccccc2)CC1` here?
**A.** inactive

**Q.** For `O=C(Nc1nnc(COc2ccccc2)s1)C1CCN(S(=O)(=O)c2ccc(Cl)cc2)CC1`, which IC50 is on record?
**A.** inactive

**Q.** For `CN(C)c1ccc(NC(=O)COC(=O)Cn2nnc3ccccc32)cc1`, which IC50 is on record?
**A.** 4.51 µM (active)

**Q.** Which IC50 does the source give for `O=c1c2ccccc2sn1-c1cc(S(=O)(=O)N2CCOCC2)ccc1N1CCOCC1` here?
**A.** 12.5 µM (active)

**Q.** With `COC(=O)NNC(=O)c1ccccc1C` as the molecule, how does the IC50 read?
**A.** inactive

**Q.** For `COc1ccc(N2C(=NC(C)=O)SC3CS(=O)(=O)CC32)cc1OC` (stereo not given), which IC50 is on record?
**A.** inactive

**Q.** With `COc1ccc(/C=N/NC(=O)c2ccoc2C)cc1O` as the molecule, how does the IC50 read?
**A.** 5.08 µM (active)

**Q.** Which IC50 does the source give for `Nc1ccc(-c2nc3c(Cl)cc(N)cc3[nH]2)cc1` here?
**A.** 4.91 µM (active)

**Q.** With `CCn1ccc(C(=O)N2CCN(c3ncccn3)CC2)n1` as the molecule, how does the IC50 read?
**A.** inactive

**Q.** For `O=C(CN1C(=O)/C(=C/c2ccco2)SC1=S)Nc1ccc(O)c(C(=O)O)c1`, which IC50 is on record?
**A.** inactive

**Q.** With `COc1ccc(N2CCN(c3cc(=O)n(Cc4ccc(F)cc4)c(=O)[nH]3)CC2)cc1` as the molecule, how does the IC50 read?
**A.** inactive

**Q.** For `Cc1ccnc(NS(=O)(=O)c2ccccc2)n1`, which IC50 is on record?
**A.** inactive

**Q.** Which IC50 does the source give for `C/C(CC(=O)Nc1ccc(N(C)C)cc1)=N\NC(=O)c1ccc(Cl)cc1Cl` here?
**A.** 3.99 µM (active)

**Q.** For `COc1ccc(S(=O)(=O)N2CCN(CC(=O)Nc3cccc(OC)c3)CC2)cc1`, which IC50 is on record?
**A.** inactive

**Q.** For `COc1ccccc1N1C(=O)C=C(Sc2nc(C)cc(C)n2)C1=O`, which IC50 is on record?
**A.** inactive

**Q.** Which IC50 does the source give for `Cc1cccc(N2CCN(C(=O)Cn3sc4nc(C)cc(C)c4c3=O)CC2C)c1` (stereo not given) here?
**A.** inactive

**Q.** With `Oc1ccc2ccccc2c1N=Nc1ccccc1F` as the molecule, how does the IC50 read?
**A.** 7.8 µM (active)

**Q.** Which IC50 does the source give for `CC(=O)Nc1ccc(OC(=O)C(CCS(C)(=O)=O)N2C(=O)c3ccccc3C2=O)cc1` (stereo not given) here?
**A.** 7.41 µM (active)

**Q.** With `CCCCC(=O)OCC(=O)c1[nH]c(C)c(C(=O)OCC)c1C` as the molecule, how does the IC50 read?
**A.** inactive

**Q.** For `CC(C)(C)c1cc[n+](C2=C([O-])c3ccccc3C(=O)/C2=N\S(=O)(=O)c2ccccc2)cc1`, which IC50 is on record?
**A.** inactive

**Q.** With `Cc1ccc(-n2c(=O)c3c4c(sc3n3c(=S)[nH]nc23)CCC4)cc1` as the molecule, how does the IC50 read?
**A.** 14.2 µM (active)

**Q.** Which IC50 does the source give for `CCOC(=O)c1cc(NC(=O)c2cccnc2)ccn1` here?
**A.** inactive

**Q.** Which IC50 does the source give for `Cc1ccc(C(C)NC(=S)NCc2ccc(F)cc2)cc1C` (stereo not given) here?
**A.** 33.9 µM (active)

Source: PubChem BioAssay AID2501 (Southern Research Specialized Biocontainment Screening …, 2010)
